From the supplement of paper PMC6555819

Tests used:
Assay in all cases: PBM binding z-score (relative to random genomic background probes); higher = stronger binding; sequences stand for … in GC…GCGATTGACAGCGTAGAATGAAGG
[1] = system: FXR:RXRa (NR concentration 270 nM, RXRa partner concentration 90 nM)
Summary of the method: (§1)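 The probes on custom Agilent 4×180K protein-binding microarrays were double-stranded, with 34-nt variable regions bearing direct-repeat seeds, single-nucleotide variants, half-site ablations and random human genomic background sequences. Incubation lasted 1 h with ligand-free nuclear receptor dimers in PBS pH 7.4, 2% milk, 0.02% Triton X-100, 1 mM DTT, 0.2 mg/mL BSA and 0.4 mg/ml salmon testes DNA. Antibodies against each partner (one per run) detected bound dimers, and fluorescence scans were regression-normalized. Binding z-scores take the random background probes as reference.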

[2] = system: LXRa:RXRa (NR concentration 270 nM, RXRa partner concentration 90 nM)
Summary of the method: as §1

[3] = system: LXRa homodimer (NR concentration 270 nM)
Summary of the method: as §1

[4] = system: LXRb:RXRa (NR concentration 270 nM, RXRa partner concentration 90 nM)
Summary of the method: as §1

[5] = system: LXRb homodimer (NR concentration 270 nM)
Summary of the method: as §1

[6] = system: PPARa:RXRa (NR concentration 270 nM, RXRa partner concentration 90 nM)
Summary of the method: as §1

[7] = system: PPARg:RXRa (NR concentration 180 nM, RXRa partner concentration 90 nM)
Summary of the method: as §1

[8] = system: PPARg:RXRa 270nM:90nM, anti-RXR (NR concentration 270 nM, RXRa partner concentration 90 nM)
Summary of the method: as §1

[9] = system: PPARg:RXRa 30nM:10nM, anti-RXR (NR concentration 30 nM, RXRa partner concentration 10 nM)
Summary of the method: as §1

[10] = system: PPARg:RXRa 90nM:30nM, anti-RXR (NR concentration 90 nM, RXRa partner concentration 30 nM)
Summary of the method: as §1

Row | Sequence | PBM binding z-score [1] | PBM binding z-score [2] | PBM binding z-score [3] | PBM binding z-score [4] | PBM binding z-score [5] | PBM binding z-score [6] | PBM binding z-score [7] | PBM binding z-score [8] | PBM binding z-score [9] | PBM binding z-score [10]
1 | AATACAGTGTCACTAGGCCAGAGTAGGTACGAAT | -0.0447 | 0.0759 | -0.316 | -0.0896 | -0.131 | 1.44 | 1.82 | 1.52 | 0.462 | 0.705
2 | GCGACTGGGGCATGAGCAGGTTACCATAACTTAA | -0.261 | -0.325 | -0.638 | 0.484 | -1.12 | 1.1 | 1.08 | 1.11 | -0.134 | 0.437
3 | ACCGAAAGGTCGAAGGTGAGTATACCCACCCGAA | 4.73 | 3.55 | -0.00494 | 2.87 | 0.185 | 4.8 | 4.39 | 4.89 | 1.89 | 3.85
4 | ACAGACAGGTGATGAAGGTAACTCCGGCTATCAT | 0.229 | 0.181 | -0.0879 | -0.149 | -0.444 | 0.23 | 0.658 | -0.261 | -0.0835 | -0.0688
5 | ATCTCTAGGTCACCAAGTTCAGTGAATGCCGAAC | 4.67 | 5.17 | 4.93 | 3.52 | 2.23 | 4.74 | 7.04 | 6.1 | 3.59 | 5.18
6 | TCTTGTACATCAAAGGTTAAGAAAGCCGAAGCCT | 1.52 | 2.15 | 0.446 | 2 | 0.657 | 2.92 | 2.52 | 4.42 | 3.95 | 4.35
7 | CAAACTAGGTCAGAGGTCAAAGTCGAGCCAACCA | 7.41 | 6.65 | 5.53 | 6.17 | 2.6 | 7.53 | 13.4 | 11.1 | 11.7 | 12.8
8 | CGTCAAAGTTCACGGTAACGTAACAGAAAGCAGC | 7.1 | 6.15 | 2.53 | 4.09 | 0.842 | 5.42 | 6.18 | 6.59 | 3.33 | 5.36
9 | CGTCCAAGGTCATAGGAGGTCAGTGAAGACAGAT | 7.58 | 7.44 | 4.4 | 5.99 | 1.01 | 5.84 | 5.77 | 5.68 | 2.12 | 4.17
10 | CAGCCTAGGTCATGGCCAGTATAGGAGGAACGTT | 4.47 | 3.18 | -0.187 | 1.92 | -0.552 | 3.81 | 2.34 | 2.86 | 0.578 | 1.71
11 | ATGCCAAGGTGATCGTGAGGTCGTTGATACTAAC | 1.44 | 0.89 | 0.206 | 0.945 | -0.844 | 1.55 | 0.467 | 0.399 | -0.303 | 0.00157
12 | TTACCAAGGTGAAAGGTCGTTGGTGCACGCCTTG | 4.28 | 3.47 | 0.325 | 2.87 | -0.67 | 5.54 | 8.98 | 8.05 | 6.8 | 8.19
13 | CCTGCTTGGTCATGGTCAGCTAATCTACAGTATG | -0.315 | -0.299 | -0.539 | -0.459 | -0.639 | -0.334 | -0.171 | -0.154 | -0.537 | -0.192
14 | CGTCCAAGGTCAATACTAGGTCAGTGAAAGCATT | 6.7 | 5.42 | 3.65 | 4.71 | 1.55 | 5.33 | 4.52 | 4.7 | 2.1 | 3.73
15 | GCATATAGGTAATACAATGTGAAAGTCCGATTGT | 0.12 | -0.102 | 0.125 | -0.0369 | -0.0471 | 0.701 | 1.29 | 0.561 | 0.448 | 0.672
16 | TAGCCTAGGTCATGGGCCAATATACCACGCGAAC | 4.48 | 3.55 | 0.401 | 2.56 | 0.00748 | 4.3 | 4.22 | 3.93 | 1.34 | 2.91
17 | GCTCGGAGGACAAGGTCCGAGCTTTGTCCGTAGA | -0.694 | -0.575 | -1.02 | -1.07 | -1.61 | -0.595 | -1.19 | -0.67 | -1.34 | -1.09
18 | TAGCCTAGGGCATGGGCCAGTATACCACGCGAAC | -0.362 | -0.149 | -0.378 | -0.666 | -1.19 | -0.188 | 0.658 | 0.665 | -0.115 | 0.0783
19 | TGAATGAGGTTATAAGATCAGGGGACGTTGCAAA | 1.42 | 1.51 | -0.106 | 1.61 | 0.309 | 2.73 | 1.65 | 1.96 | 0.887 | 1.28
20 | ACTAGCAGGCCAAGTTTGGGTCATTCAAACAAAG | 0.394 | 0.425 | -0.172 | 0.818 | -0.545 | 1.8 | 0.0288 | 0.215 | -0.284 | -0.177
21 | CAAACTAGGTCAAGACGTCAAAGTCCGCTTCCCG | 3.84 | 2.6 | 0.426 | 1.79 | 0.329 | 4.81 | 7.43 | 6.72 | 4.47 | 6.25
22 | CCTAGCAGGCCAGGGTCAATCAAGCATTTCGCTT | 3.41 | 2.94 | -0.348 | 3.36 | -1.18 | 4.23 | 0.925 | 1.66 | -0.329 | 0.705
23 | TCATGTAGATCAGCAGGTTAAGAAAGCTGGCCAA | -0.0707 | 0.39 | -0.338 | 0.259 | -0.58 | 0.606 | -0.175 | 1.5 | 2.67 | 2.16
24 | CGTCCAAGGTCATAGGAGGTCAGAGAAGACAGAT | 8 | 7.71 | 5.01 | 6.38 | 0.877 | 6.27 | 6.35 | 6.19 | 2.71 | 5.09
